Measurements as given in PubChem BioAssay AID488841 (Sanford-Burnham Center for Chemical Genomics, 2010).
Among all 1,400 compounds or so, about 380 (27%) were called active. This is one part of the list. Values without a mark were called inactive.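 Rule for the calls: active = mean inhibition above 50% across duplicate retests at 10 µM; inactive = the rest.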

Assay: inhibition of NALP1/ASC/caspase-1 reporter signal in yeast, confirmation, NALP1 inhibitor project, S. cerevisiae, luminescence, single concentration (AID 488841);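 note: plate controls were DMSO in galactose medium for no effect and cells in plain SD medium for full effect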
Conditions: S. cerevisiae NALP1/ASC/Caspase-1 reporter, beta-gal luminescence; at 10 µM; stronger effect = higher value

SMILES	inhibition
Cc1ccc(Cl)cc1N1CCN(S(C)(=O)=O)CC1	39.6%
CCCCN(C)CCC(=O)Nc1ccc(Cl)cc1	28.4%
Cc1cccc(NC2=C(Cl)C(=O)OC2NC(=O)c2ccccc2)c1 (stereo unspecified)	7.1%
O=C(Nc1ccc2c(c1)CCC2)c1ccccc1	73.4% (active)
Cc1cc(N2C(=O)C=CC2=O)c([N+](=O)[O-])cc1C	41.7%
Cc1ccccc1OCCCSc1nc2ccccc2[nH]1	63% (active)
CCCCNC(=O)COC(=O)c1ccc(Cl)c(S(N)(=O)=O)c1	25.9%
CCCCn1cnc2c1c(=O)[nH]c(=O)n2CCCC	21.8%
COc1ccc(OC)c(N/C(=N/C(=S)Nc2ccccc2)Nc2nc(C)cc(C)n2)c1	30.3%
CCN(CC)S(=O)(=O)c1ccc2[nH]c(=O)cc(C(=O)Nc3ccc(C)c(S(=O)(=O)N(CC)CC)c3)c2c1	27.6%
CCOC(=O)c1cccnc1SCC(=O)NCc1ccccc1	41.5%
O=C(Nc1ccccc1)Nc1ccc(Br)cc1F	50.3% (active)
COc1ccc(CN2CC(C(=O)NCCN3CCN(c4ccccc4F)CC3)CC2=O)cc1 (stereo unspecified)	32%
CSc1ccc(CN(C)CC(=O)Nc2ccc(C)cc2Br)cc1	47.1%
COc1ccccc1OCC(=O)NCCSCc1ccc(Cl)cc1	56.6% (active)
C=C(C)C1Cc2c(C)nn(-c3ccccn3)c2C1 (stereo unspecified)	2.3%
CC(C)Cn1c(CN(Cc2ccccc2)Cc2ccccc2)nc2c1c(=O)n(C)c(=O)n2C	35.5%
O=C(Nc1cccc(O)c1)c1noc2c1CCc1ccccc1-2	75.4% (active)
CC(C)c1ccc(N2C(=O)CC(Sc3ncn[nH]3)C2=O)cc1 (stereo unspecified)	48.5%
O=C1C2C(C(=O)N1/N=C/c1ccc([N+](=O)[O-])o1)C1C=CC2C12CC2 (stereo unspecified)	34.8%
CCCCNCCOCCOc1ccc(Cl)cc1Br	48%
O=C(Nc1cccc(N=Cc2cc(Br)cc(Br)c2O)c1)c1ccco1	39.2%
O=C1C(Cl)=C(N2CCN(c3ccccc3[N+](=O)[O-])CC2)C(=O)c2ccccc21	47.2%
COc1ccc(/C=C(/C(=O)c2cccs2)N2C=CC=CC2=C(C#N)C#N)cc1	38.4%
CN(C)S(=O)(=O)c1ccc(N2CCCC2)c(C(=O)Nc2nc3ccccc3s2)c1	36.7%
CC(=O)Nc1sc2c(c1-c1nc3ccccc3s1)CCN(C(C)C)C2	92.9% (active)

SMILES	inhibition
CNC(=S)N/N=C/c1cc(Br)cc(Br)c1O	75.7% (active)
CC[n+]1c(/C=C/N(C)c2ccccc2)n(-c2ccccc2)c2ccc(-c3nc4ccccc4s3)cc21	55.8% (active)
Cc1sc(-c2ccncc2)nc1OC(=O)c1ccccc1	47.5%
COc1ccc(NC(=S)N(C(C)C)C2CCN(C(C)C)CC2)cc1Cl	21.6%
O=C(NC1=NCCS1)c1ccc(Cl)s1	42.9%
COCCN(CCOC)c1ncnc2c1cnn2-c1ccc(Cl)cc1	56.8% (active)
NC(=S)N/N=C/c1coc2c(ccc3ccccc32)c1=O	34.1%
O=C(COC(=O)CCSc1ccccc1)NCc1ccccc1Cl	22.2%
Cc1ccc(NC(=O)N(C2CCCCC2)C(C)c2cccnc2)cc1C (stereo unspecified)	32.9%
O=[N+]([O-])/C=C/c1ccc2c(ccn2Cc2ccccc2)c1	99.9% (active)
COc1ccc(/C=N/N2CCOCC2)cc1COc1ccc(Cl)cc1	51.8% (active)
CCn1cc(C(=O)O)c(=O)c2cc(F)c(N3CCNCC3)cc21	27.4%
Clc1cccc(OCCN2CCN(CCOc3cccc(Cl)c3)CC2)c1	60.4% (active)
CCN(CC)c1ccc(NC(=O)Cn2cc3c(n2)CCC(C)C3)c(C)c1 (stereo unspecified)	50.9% (active)
COC(=O)c1ccccc1NC(=O)N1CCN(C/C=C/c2ccccc2)CC1	39.6%
Cc1cc(N/N=C/c2cccc(Cl)c2)nc(NCc2ccccc2)n1	44.8%
CC12CCC(C(=O)O)(C/C1=N\O)C2(C)C (stereo unspecified)	15%
CCOC(=O)c1cnc2ccccc2c1Nc1cc(C(=O)O)ccc1C	26.6%
O=C(Nc1ccc2c(c1)Cc1ccccc1-2)c1ccncc1	64.8% (active)
CC1(C)CC(=O)c2cc(C(=O)O)c(=O)n(-c3ccccc3)c2C1	32%
Cc1ccc(OCCCCN(C)Cc2ccccc2)c(Br)c1	61.5% (active)
CCOC(=O)C1=NN(C(=O)c2ccc(C)cc2)C(O)(c2ccc(Cl)cc2)C1 (stereo unspecified)	45.7%
COC(=O)C(CCSC)NC(=O)Cn1ncc2c(=O)oc3ccccc3c21 (stereo unspecified)	35.1%
CSCCNC(C)=O	15%
COc1ccc(-c2csc3ncnc(Oc4cccc5ccc(C)nc45)c23)cc1	67.6% (active)
